Structures are written as SMILES. Counter-ions that a name gives are not always drawn. Unmarked numbers belong to inactive results.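 The calls were made as follows: for the amine columns active = adjusted P below 0.05 in both replicates with a change the same way and a mean fold change under 0.8 or over 1.25; inactive = the rest.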

For this experiment, the system named is Escherichia coli IAI1. The experiment in a line: fold change of Cadaverine concentration vs plate DMSO controls (fold change (ratio)); higher = more amine produced, active = hit call of the paper (significant change in both replicates, either direction). The following applies: incubation time: 27 h, anaerobic, 37 °C. An outline of the steps:
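Amines were quantified by LC–triple-quadrupole MS in dynamic MRM mode against external calibration curves, with drift correction within each batch. The samples were whole anaerobic mGAM cultures of four gut bacterial strains, grown for 27 h at 37 °C in 80 µL wells and extracted with cold acetonitrile/methanol with 0.1% formic acid, then centrifuged. Values are reported as fold change over DMSO controls on the same plate. The mean of 2 biological replicates is given.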
As for `CC(C)COCC(CN(Cc1ccccc1)c1ccccc1)N1CCCC1` (centres undefined) [Bepridil hydrochloride] (20 µM), the “fold change of Cadaverine concentration” value is 1.01.
As for `C[C@@H]1C[C@H]2[C@@H]3CCC4=CC(=O)C=C[C@]4(C)[C@@]3(Cl)[C@@H](O)C[C@]2(C)[C@@]1(OC(=O)c1ccco1)C(=O)CCl` [Mometasone furoate] (20 µM), the “fold change of Cadaverine concentration” value was 1.03.
In the case of `c1ccc(-c2ccc(C(c3ccccc3)n3ccnc3)cc2)cc1` (centres undefined) [Bifonazole] (20 µM), the “fold change of Cadaverine concentration” value is 0.981.
With `Cc1ncc([N+](=O)[O-])n1CC(C)O` (centres undefined) [Secnidazole] (20 µM) the figure was 0.987.
With `CC(=O)[C@H]1CC[C@H]2[C@@H]3C[C@H](C)C4=CC(=O)CC[C@]4(C)[C@H]3[C@@H](O)C[C@]12C` [Medrysone] (20 µM) the figure was 1.02; with `Cc1ccc(C(=O)c2ccc(CC(=O)O)n2C)cc1` [Tolmetin sodium salt dihydrate] (20 µM), 1.
With `COCCOC(=O)C1=C(C)NC(C)=C(C(=O)OC(C)C)C1c1cccc([N+](=O)[O-])c1` (centres undefined) [Nimodipine] (20 µM) the figure was 1.09; with `CCCCCCCCCCCCCCCCCCCCCC(=O)Nc1ccn([C@@H]2O[C@H](CO)[C@@H](O)[C@@H]2O)c(=O)n1` [Enocitabine] (20 µM), 1.01.
As for `CCN(CCCc1ccccc1)CCCc1ccccc1` [Alverine citrate salt] (20 µM), the “fold change of Cadaverine concentration” value is 1.29 (active).
Regarding `CN(C)CCCC1(c2ccc(F)cc2)OCc2cc(C#N)ccc21` (centres undefined) [Citalopram hydrobromide] (20 µM), the “fold change of Cadaverine concentration” value is 0.991.
With `O=C1Nc2ccc(Cl)cc2[C@@](C#CC2CC2)(C(F)(F)F)O1` [Efavirenz] (20 µM) the figure was 1.02; with `O=C1NS(=O)(=O)c2ccccc21` [Saccharin] (50 µM), 1.06; with `O=C(O)CCCC[C@@H]1SC[C@@H]2NC(=O)N[C@@H]21` [Biotin] (20 µM), 1.01.
With `CC(C)(C(=O)O)c1ccc(C(O)CCCN2CCC(C(O)(c3ccccc3)c3ccccc3)CC2)cc1` (centres undefined) [Fexofenadine hydrochloride] (20 µM) the figure was 1.02.
With `CC(C)[C@H]1CC[C@H](C(=O)N[C@H](Cc2ccccc2)C(=O)O)CC1` [Nateglinide] (20 µM) the figure was 0.984.
Consider `COc1ccc(CNc2nc(N3CCC[C@H]3CO)ncc2C(=O)NCc2ncccn2)cc1Cl` [Avanafil] (20 µM), for which the “fold change of Cadaverine concentration” value is 1.02.
With `C#CCN(C)CCCOc1ccc(Cl)cc1Cl` [Clorgyline hydrochloride] (20 µM) the figure was 0.983; with `Cc1cc(-c2ccccc2)nnc1NCCN1CCOCC1` [Minaprine dihydrochloride] (20 µM), 1.01.
With `c1ccc(CNc2ncnc3nc[nH]c23)cc1` [Aminopurine, 6-benzyl] (20 µM) the figure was 1.02.
In the case of `COc1cccc(N(C)C(=S)Oc2ccc3c(c2)CCCC3)n1` [Liranaftate] (20 µM), the “fold change of Cadaverine concentration” value was 1.01.
With `C=CCOc1ccccc1OCC(O)CNC(C)C` (centres undefined) [Oxprenolol hydrochloride] (20 µM) the figure was 1.02.
Consider `C[C@@H](O[C@H]1OCCN(Cc2n[nH]c(=O)[nH]2)[C@H]1c1ccc(F)cc1)c1cc(C(F)(F)F)cc(C(F)(F)F)c1` [Aprepitant] (20 µM), for which the “fold change of Cadaverine concentration” value was 1.02.
With `CCOc1ccc(Cc2nccc3cc(OCC)c(OCC)cc23)cc1OCC` [Ethaverine hydrochloride] (20 µM) the figure was 1.03; with `O=C(CCCCC(=O)Nc1c(I)cc(I)c(C(=O)O)c1I)Nc1c(I)cc(I)c(C(=O)O)c1I` [Iodipamide] (20 µM), 1.01; with `NC(=O)c1cnccn1` [Pyrazinamide] (20 µM), 0.98.
With `CCN(CC)CCOC(=O)c1ccc(N)cc1` [Procaine hydrochloride] (20 µM) the figure was 0.979; with `CCCCC(CC)CNC(=N)NC(=N)NCCCCCCNC(=N)NC(=N)NCC(CC)CCCC` (centres undefined) [Alexidine dihydrochloride] (20 µM), 1.12.
With `Cc1onc(-c2ccccc2)c1C(=O)N[C@@H]1C(=O)N2[C@@H]1SC(C)(C)[C@@H]2C(=O)O` [Oxacillin sodium] (20 µM) the figure was 1.01.
Consider `CC(=O)N[C@@H](CC(C)C)C(=O)O` [N-Acetyl-L-leucine] (20 µM), for which the “fold change of Cadaverine concentration” value is 1.07.

The record behind these values is the supplement of paper PMC12494721.
